This passage reports AC50 and activity, negative = inhibition results from PubChem BioAssay AID1851 (National Center for Advancing Translational Sciences (NCATS), 2009).

Where “and” joins values, the source holds several entries; their conditions need not be identical. Equal values may be shown once. Out of some 16,000 compounds screened, about 5,800 (36%) were called active. Roughly 23% stayed inconclusive and do not appear here. Calls follow the shape of the dose curve; as a rule, active = well fitted curve in the direction sought with a large enough effect; inconclusive = small, poorly fitted or top-dose-only effect, or effect the other way; inactive = no such curve, though single readings can be large or run the other way. Some of the results follow. The source holds several records for some structures; these can differ, active in one and inactive in another.
% is scaled to controls: 0 for no effect and ±100 for the full control effect.

The target of this assay is Cytochrome P450 2C19 (Homo sapiens) (UniProt P33261). Put plainly: Cytochrome panel assay with activity outcomes. Particulars: recombinant CYP, pro-luciferin dealkylation, luminescence, p450-cyp2c19; series mostly up to 57.1 µM.
Cytochrome P450 2C19 (Homo sapiens), sequence (P33261 whole entry, looked up): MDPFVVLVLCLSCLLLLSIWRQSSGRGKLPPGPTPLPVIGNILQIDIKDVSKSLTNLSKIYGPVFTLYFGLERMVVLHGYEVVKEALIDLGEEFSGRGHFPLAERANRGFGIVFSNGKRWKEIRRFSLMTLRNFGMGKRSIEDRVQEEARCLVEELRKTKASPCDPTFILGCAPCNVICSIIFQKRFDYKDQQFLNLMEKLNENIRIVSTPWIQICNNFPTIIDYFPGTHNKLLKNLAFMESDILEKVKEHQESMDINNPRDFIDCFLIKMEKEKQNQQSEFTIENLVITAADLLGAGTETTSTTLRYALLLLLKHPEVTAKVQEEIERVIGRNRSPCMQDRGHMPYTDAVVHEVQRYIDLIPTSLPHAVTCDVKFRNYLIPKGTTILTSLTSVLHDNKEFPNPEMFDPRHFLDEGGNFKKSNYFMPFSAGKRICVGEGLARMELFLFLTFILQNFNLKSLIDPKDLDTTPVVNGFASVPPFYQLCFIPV
Usually AC50 stands for the midpoint of the concentration-response curve, whichever way the signal moves. As to `CCN1CCN(S(=O)(=O)c2ccc(Cl)nc2)CC1`, the AC50 result was “inactive”.

Take `CCOP(=O)(OCC)C(NC(=O)C(Cl)Cl)C(Cl)(Cl)Cl` (stereo not drawn): the concentration at half-maximal activity (AC50) was 10 µM (active). As to `CC[C@@H]1[C@@H]2C[C@H]3[C@H]4N(C)c5ccccc5[C@@]45C[C@@H]([C@@H]2[C@@H]5O)N3[C@H]1O`, the AC50 entry is “inactive”. Regarding `NC(N)=NC(=O)c1nc(Cl)c(N)nc1N`, the AC50 result is “inactive”. Same read-out and setting: for `O=C(Oc1ccc([N+](=O)[O-])cc1)N1CCC(N2CCCCC2)CC1` the value was “inactive”.

Consider `O=C(CCCN1CCC2(CC1)C(=O)NCN2c1ccccc1)c1ccc(F)cc1`, for which the concentration at half-maximal activity (AC50) result was “inactive and 6.31 µM (active)”. The same measure, in the same setting: as for `O=c1c(O)c(-c2ccc(O)c(O)c2)oc2cc(O)cc(O)c12`, the entry is “inactive”; as for `CC1=C2[C@@H]3OC(=O)[C@@H](C)[C@@H]3CC[C@]2(C)C=CC1=O`, “inactive”.

Take `CN1[C@@H]2CC[C@H]1CC(O)C2` (stereo partly drawn): the activity, negative = inhibition was 12.6% [at 25.6 µM] (inactive). As to `O=C1CN=C(c2cccs2)c2c(sc3c2CCCC3)N1`, the AC50 was 15.8 µM (active). Same read-out and setting: for `CCN1C[C@]2(C)CC[C@@H](O)[C@]34[C@@H]5CC6[C@@H](OC)C[C@@](O)([C@H]5[C@@H]6O)[C@@H](C[C@@H]23)[C@H]14` the value was “inactive”; for `C[C@@H]1O[C@H](C[N+](C)(C)C)CS1`, “inactive”. Take `O=[N+]([O-])c1cc(O)c(O)c([N+](=O)[O-])c1`: the AC50 entry is “inactive”. Still for that read-out and setting: for `CS(=O)c1ccc(-c2nc(-c3ccc(F)cc3)c(-c3ccncc3)[nH]2)cc1` (stereo not drawn) the value was “inactive and 39.8 nM (active)”; for `O=C(O)CNC(=O)[C@@H](CS)Cc1ccccc1`, “inactive”; for `C=CCN1C[C@H](C)N([C@H](c2ccc(C(=O)N(CC)CC)cc2)c2cccc(O)c2)C[C@H]1C`, “inactive”. As to `Cc1[nH]c2ccc(O)cc2c1CCN`, the AC50 entry was “inactive and 7.94 µM (active)”. Still for that read-out and setting: for `Cc1c(OCC(F)(F)F)ccnc1CS(=O)c1nc2ccccc2[nH]1` (stereo not drawn) the value was 0.1 µM (active). Still for that read-out and setting: as for `CC(=O)N[C@@H]1CCSC1=O`, the entry is “inactive”; as for `C=C(C)[C@H]1CC[C@]2(C(=O)O)CC[C@]3(C)[C@@H](CC[C@H]4[C@@]5(C)CC[C@@H](O)C(C)(C)[C@@H]5CC[C@@]43C)[C@H]12`, “inactive”. Regarding `CC(C)[C@]1(O)[C@@H](OC(=O)c2ccc[nH]2)[C@]2(O)[C@@]3(C)C[C@@]4(O)O[C@@]5([C@H](O)[C@@H](C)CC[C@]35O)[C@]2(O)[C@]41C`, the activity, negative = inhibition was 23.6% [at 11.4 µM] (inactive).

Turning to `O=P(O)(O)CCP(=O)(O)O`, the activity, negative = inhibition is 13.6% [at 11.4 µM] (inactive).

In the case of `CCCn1c(C)c(C(=O)c2cccc3ccccc23)c2ccccc21`, the AC50 is 10 µM (active). As for `CC(=NCc1ccco1)c1c(O)n(-c2ccccc2)c(=O)[nH]c1=O`, the AC50 was 10 µM (active). Take `CNC[C@H](O)c1ccc(O)c(OC)c1`: the AC50 entry was “inactive”. `CC(C)CN1CC2(CCN(C(=O)Oc3ccccc3)CC2)C1`: the AC50 result was “inactive”. In the case of `COc1cc(C=C(C#N)C#N)cc(O)c1O`, the AC50 result was “inactive”.

As to `CN1CCc2cccc(Cl)c2CC1`, the AC50 result is “inactive”. On the same count and under the same terms, as for `C[C@@]12C(=O)OC(=O)[C@@]1(C)[C@H]1CC[C@@H]2O1`, the entry is “inactive”; as for `O=[N+]([O-])c1ccc(S(=O)(=O)Cc2ccccc2)c([N+](=O)[O-])c1`, 2 µM (active); as for `COc1ccc2c(c1)[C@]13CCCC[C@@H]1[C@H](C2)NCC3`, “inactive”. In the case of `CCCCc1ccc(C(=O)O)nc1`, the AC50 result was “inactive”. With `NCCc1c[nH]c2ccc(C(N)=O)cc12`, the AC50 result was “inactive”.

Regarding `C=C(CC1(CNP(=O)(c2ccccc2)c2ccccc2)CC1)c1ccccc1`, the AC50 result is “inactive”. On to `c1csc(CN2CCCC3(CCNCC3)C2)n1`, for which the AC50 result is “inactive”. The same measure, in the same setting: for `O=C(Oc1ccccc1)N1CCC2(CCN(Cc3ccncc3)CC2)CC1` the value was “inactive”. Same read-out and setting: as for `CC(C)(C)CC(=O)NC(=S)Nc1ccccc1C(F)(F)F`, the figure is 3.16 µM (active).

Regarding `N[C@@H](Cc1cc(Br)c(O)c(Br)c1)C(=O)O`, the activity, negative = inhibition was 11.6% [at 11.4 µM] (inactive). Take `CCOC(C(=O)OCCCN(CC)CC)(c1ccccc1)c1ccccc1`: the AC50 result was “inactive”. As to `C=C(C)[C@H]1CC[C@]2(CO)CC[C@]3(C)[C@@H](CC[C@H]4[C@@]5(C)CC[C@@H](O)C(C)(C)[C@@H]5CC[C@@]43C)[C@H]12`, the activity, negative = inhibition was 33.7% [at 25.6 µM] (inactive). Take `Cc1nccc2c1[nH]c1ccccc12`: the AC50 result was “inactive”. Still for that read-out and setting: for `CC(=O)O[C@@H]1CN2CCC1CC2` the value was “inactive”; for `O=c1[nH]c(=O)n([C@H]2C[C@H](O)[C@H](CO)O2)cc1/C=C\Br`, “inactive”; for `CC[C@@]1(c2ccc(N)cc2)CCC(=O)NC1=O`, “inactive”. As for `Cc1ccccc1-c1cncnc1NCCc1cnc[nH]1`, the AC50 is 0.0501 µM (active). On to `NC[C@H](CC(=O)O)c1ccc(Cl)cc1`, for which the AC50 was 2.51 µM (active). As for `O=C(NCP(=O)(O)O)c1cccnc1`, the activity, negative = inhibition is 26.5% [at 11.4 µM] (inactive).

On to `CC(C)[C@@]1(NC(=O)[C@@H]2C[C@H]3c4cccc5[nH]cc(c45)C[C@@H]3N(C)C2)O[C@@]2(O)[C@H]3CCCN3C(=O)[C@H](Cc3ccccc3)N2C1=O`, for which the AC50 is 3.98 µM (active) and 5.01 µM (active). For `CCCCn1c(N)c(C(=O)NCc2cccs2)c2nc3ccccc3nc21`, the AC50 is 3.98 µM (active). With `O=C1Nc2ccc(I)cc2/C1=C/c1cc(Br)c(O)c(Br)c1`, the AC50 result is “inactive”. Same read-out and setting: as for `Cc1c(C(=O)c2ccc3ccccc3c2)c2cccc3c2n1[C@H](CN1CCOCC1)CO3`, the entry is “inactive”. On to `CN1CCC(c2c[nH]c3ccc(O)cc23)CC1`, for which the AC50 entry is “inactive”. Consider `CC(C)N(CC[C@@](C(N)=O)(c1ccccc1)c1ccccn1)C(C)C`, for which the AC50 entry was “inactive”.
